High-throughput results deposited in PubChem BioAssay by NMMLSC.
CIT2 TOR yeast – yeast TOR pathway CIT2-GFP modulation. S. cerevisiae CIT2-GFP strain, flow cytometry, 3 h; 100 means same as DMSO wells. GFP response vs DMSO, % at 10 µM. 0.065% of 320,000 active;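 active means GFP response relative to DMSO above a set limit, near the screen mean plus 3 SD, cut at about 150% in these data; inconclusive means Fewer than 70 cells measured for a yeast strain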;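 further: ratio of well median GFP fluorescence to mean of DMSO wells on the plate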
Efflux pump mplx – inhibitors of Candida antifungal efflux pumps expressed in yeast; 0.44% of 330,000 active; inhibition, % at 10 µM; S. cerevisiae Candida pump triplex, Nile Red efflux;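 active means plate passing quality check with inhibition over a set limit, or well fluorescence over plate mean plus 4 SD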;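 further: Nile Red retained in pooled yeast measured as flow cytometry median fluorescence; 0% = buffer negative control and 100% = Enniatin B positive control; higher means more Nile Red kept so more efflux inhibition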
MEP2-GFP yeast – modulators of TOR pathway MEP2-GFP in S. cerevisiae; S. cerevisiae MEP2-GFP strain, flow cytometry GFP, 3 h; 100% = DMSO control level; GFP response vs DMSO, % at 10 µM; 0.51% of 330,000 active;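 active means GFP response versus DMSO above a set limit, roughly screen mean plus 3 SD, cut at about 180% in these data; inconclusive means fewer than 70 cells counted for a yeast strain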;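 further: median GFP fluorescence of the barcode-gated MEP2-GFP cells per well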
AGP1 TOR yeast – modulators of TOR pathway AGP1-GFP in S. cerevisiae; S. cerevisiae AGP1-GFP multiplex flow cytometry, 3 h; GFP as percent of DMSO wells; GFP response vs DMSO, % at 10 µM; 0.02% of 320,000 active; AID 2066;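 active means GFP response relative to DMSO above a set limit, near screen average plus 3 SD, cut at about 150% in these data; inconclusive means fewer than 70 cells counted for the yeast strain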;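 further: median GFP channel fluorescence of the gated AGP1 strain per well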
LAP4-GFP MLPCN – modulators of TOR pathway LAP4-GFP in S. cerevisiae; S. cerevisiae LAP4-GFP multiplex, flow cytometry GFP, 3 h; median GFP as percent of DMSO wells; GFP response vs DMSO, % at 10 µM; 0.34% of 320,000 active; AID 2023;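 active means GFP response vs DMSO above a set limit, about the screen mean plus 3 SD, cut at about 150% in these data; inconclusive means under 70 cell events counted for the yeast strain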
RPL19A-GFP yeast – modulators of TOR pathway RPL19A-GFP in S. cerevisiae | percent response vs DMSO, % at 10 µM | AID 2025 | 0.3% of 330,000 active | S. cerevisiae RPL19A-GFP strain, flow cytometry, 3 h; stronger effect = lower value;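 active means percent response vs DMSO below 50%; inconclusive means fewer than 70 events counted for the yeast strain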;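 further: median channel GFP fluorescence of the barcoded RPL19A-GFP strain; ratio of sample median GFP to plate DMSO average so 100% = DMSO; lower means less RPL19A-GFP as with rapamycin TOR inhibition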
An asterisk follows results filed as active; u = inconclusive; x = no result shown; [ ] = another dose, or the depositor's remark. This is a sample that favours compounds with a hit; in the whole collection about 1.3% have one here.

SMILES	CIT2 TOR yeast	Efflux pump mplx	MEP2-GFP yeast	AGP1 TOR yeast	LAP4-GFP MLPCN	RPL19A-GFP yeast
CCC(Sc1nc(=O)cc(N)n1-c1ccccc1)C(=O)Nc1cc(C)on1 (stereo not given)	125	0	385*	162*	183*	77
CCCCOC(=O)c1ccc(NC(=S)NC(=O)c2c(Cl)cnn2CC)cc1	u	0	406*[may fluoresce violet]	x	83	39*[may fluoresce violet]
O=C(NC(=S)Nc1ccc2oc(-c3cccnc3)nc2c1)c1cccc(Cl)c1	u	0	226*[may fluoresce violet]	x	87	52
Cc1cccc(NC(=O)c2cc3c(s2)-c2c(C)cccc2OC3)n1	u	0	222*[may fluoresce violet]	56	103	74
CCOC(=O)CN1CC23C=CC(O2)C(C(=O)Nc2cc(OC)ccc2OC)C3C1=O (stereo not given)	100	0.9*	113	107	107	101
CC1CN(C(=O)COC(=O)c2ccc(O)cc2)CC(C)O1 (stereo not given)	u	0	u	u	63	23*[may fluoresce violet]
Cc1ccc2nc(C3CCCN3Cc3nc(CCC(C)C)no3)[nH]c2c1 (stereo not given)	111	0	117	112	113	119
Cc1ccccc1Cn1c(=O)n(Cc2ccco2)c(=O)c2ccccc21	110	0	102	108	95	102
COc1cc(C=O)c(-c2c(C=O)cc(OC)c3c2OCO3)c2c1OCO2	94	0	100	89	82	91
CCOC(=O)c1c2ccccc2[n+]([O-])n1[C@@H](C)C(N)=O	u	0	281*[may fluoresce violet]	u	105	30*[may fluoresce violet]
O=C(c1ccc([N+](=O)[O-])o1)N1CCN(c2nc3ccc(F)cc3s2)CC1	78	0	96	90	163*	93
O=C(N/N=C/c1cc(O)ccc1[N+](=O)[O-])c1ccc2c(c1)OCCO2	94	0	97	99	105	96
Cc1ccc(S(=O)(=O)Nc2ccc(C(=O)N3CCOCC3)cc2)cc1	u	0	192*[may fluoresce violet]	26	91	64
COCC1CCN(C(=O)c2ccc3oc(Cc4ccc(Cl)cc4)nc3c2)C1 (stereo not given)	96	0	98	98	95	97
C[n+]1cccc(C(=O)Nc2ccccc2)c1	106	0	113	105	97	106
CC(C)C[C@@H]1NC(=O)N(CCCn2ccnc2)C1=O	95	0	97	96	98	102
Oc1cc(-c2ccncc2)cc2cccnc12	95	0	106	107	117	101
COc1ccc(NC(=O)NC23CC4CC(CC(C4)C2)C3)cc1OC	u	0	283*[may fluoresce violet]	x	84	16*[may fluoresce violet]
Cc1ccc(NC(=O)COC(=O)c2ccc(F)cc2Cl)c(Br)c1	90	0	98	98	107	100
COC(=O)c1cccc(-c2noc(-c3ccccc3F)n2)c1	88	0	85	94	105	93
CC(=O)C1=C(O)C(=O)N(CCO)C1c1ccccc1 (stereo not given)	110	0	106	108	104	111
CN(CC(=O)Nc1ccc2c(c1)OCO2)S(=O)(=O)c1cccs1	u	0	302*[may fluoresce violet]	u	74	45*[may fluoresce violet]
CC(=O)NCC(=O)NC(C(=O)Nc1ccc2c(c1)OCCO2)c1ccc(C)cc1 (stereo not given)	u	0	u	u	u	40*[may fluoresce violet]
O=c1n(-c2ccc(Br)cc2)cnn1-c1ncccc1[N+](=O)[O-]	95	0	92	98	100	97
Oc1nc(-c2ccc(Cl)cc2)n2ccncc12	95	0	95	104	100	95
Cc1cccc(N2C(=O)C3C4C=CC(C4)C3C2=O)c1 (stereo not given)	u	0	238*[may fluoresce violet]	u	93	48*[may fluoresce violet]
COc1ccc(C(=O)N2CCOC2CNC(=O)C(=O)NCc2ccccc2Cl)cc1 (stereo not given)	98	0	95	101	101	97
